From PubChem BioAssay
Inconclusive results are not listed. The source made the active and inactive calls.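 How the source made its calls, unless noted: active means efflux inhibition above 0.42, the validation set average plus 4 SD; inconclusive means no clear call, values can overlap the other calls; inactive means the rest.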

Legend:
[1] = rapamycin-like changes in RPL19A-GFP expression – cell-based, S. cerevisiae, multiplex flow cytometry, primary screen (AID 1862; in the data active means percent of DMSO control GFP below about 86%;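 further: lower values mimic rapamycin by blocking the RPL19A rise seen in DMSO cells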); settings: S. cerevisiae RPL19A-GFP strain, flow cytometry fluorescence, 3 h; at 10 µM; stronger effect = lower value
[2] = TOR pathway GLN3 branch reporter MEP2-GFP changes – S. cerevisiae, multiplex flow cytometry, primary screen (AID 1867;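 active means GFP response, as percent of the DMSO control, above the screen-wide mean plus 3 SD, about 139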;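 further: median GFP channel fluorescence of barcode-gated MEP2-GFP cells measured by flow cytometry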); settings: S. cerevisiae MEP2-GFP strain, 3 h, at 10 µM, stronger effect = higher value, 100% means same as DMSO wells
[3] = TOR pathway RTG branch CIT2 reporter changes – S. cerevisiae, GFP fusion, multiplex flow cytometry, primary screen (AID 1870;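 active means percent response above a set limit, the screen-wide mean plus 3 SD, cut at about 130% in these data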;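 further: barcoded CIT2-GFP strain pooled with four other GFP strains with rapamycin as positive control; median GFP fluorescence per well over plate mean of DMSO wells so 100% = DMSO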); settings: S. cerevisiae CIT2-GFP expression, 3 h, at 10 µM, stronger effect = higher value
[4] = TOR pathway LAP4-GFP level changes – S. cerevisiae, multiplex flow cytometry, primary screen (AID 1873;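 active means GFP signal, as percent of the solvent control, above the screen mean plus 3 SD, about 149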); settings: S. cerevisiae LAP4-GFP expression, 3 h, at 10 µM, stronger effect = higher value
[5] = yeast AGP1-GFP level changes, GLN3 branch – cell-based, multiplex flow cytometry, S. cerevisiae, primary screen (AID 1887;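 active means GFP signal above the screen-wide mean plus 3 SD, that is over about 124.5% of the solvent control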;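 further: AGP1-GFP fusion strain of S. cerevisiae within a five-strain barcoded multiplex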); settings: 3 h, at 10 µM, stronger effect = higher value
[6] = reduced mouse 2C T cell binding to pMHC/ICAM-1 vesicles – MLPCN validation set, flow cytometry, LFA-1/ICAM-1 modulator project, pilot screen (AID 2523;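 active means response below a set limit, under 55% cells CD8-positive and vesicle-bound, and CD8 cells' 90th-percentile brightness under 279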;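 on vesicle binding response: mean PE anti-B7-1 fluorescence of CD8+ cells relative to row control; 100% = QL9-loaded vesicles with DMSO vehicle in the same plate row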); settings: 2C mouse CD8+ T cells, at 7 µM, stronger effect = lower value; double positive events: measured here: CD8+/vesicle+ event percentage
[7] = target: Integrin beta-1 (Homo sapiens) + Integrin alpha-4 (Homo sapiens) (UniProt P13612+P05556); assay: alpha4beta1 integrin LIBS antibody binding reduction – U937 cells, HUTS-21 mAb, flow cytometry, validation set, VLA-4 allosteric modulator project, pilot screen (AID 2674;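 active means inhibition above 50%, about 3 SD of the validation set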;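 further: antibody binding induced by the VLA-4 ligand LDV present at three times its Kd; 0% = LDV ligand with antibody and no compound and 100% = antibody without LDV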); settings: HUTS-21 LIBS mAb binding, at 6.7 µM, stronger effect = higher value, binding induced by LDV ligand
Chain of Integrin beta-1 (Homo sapiens) + Integrin alpha-4 (Homo sapiens) (P05556 whole entry, looked up): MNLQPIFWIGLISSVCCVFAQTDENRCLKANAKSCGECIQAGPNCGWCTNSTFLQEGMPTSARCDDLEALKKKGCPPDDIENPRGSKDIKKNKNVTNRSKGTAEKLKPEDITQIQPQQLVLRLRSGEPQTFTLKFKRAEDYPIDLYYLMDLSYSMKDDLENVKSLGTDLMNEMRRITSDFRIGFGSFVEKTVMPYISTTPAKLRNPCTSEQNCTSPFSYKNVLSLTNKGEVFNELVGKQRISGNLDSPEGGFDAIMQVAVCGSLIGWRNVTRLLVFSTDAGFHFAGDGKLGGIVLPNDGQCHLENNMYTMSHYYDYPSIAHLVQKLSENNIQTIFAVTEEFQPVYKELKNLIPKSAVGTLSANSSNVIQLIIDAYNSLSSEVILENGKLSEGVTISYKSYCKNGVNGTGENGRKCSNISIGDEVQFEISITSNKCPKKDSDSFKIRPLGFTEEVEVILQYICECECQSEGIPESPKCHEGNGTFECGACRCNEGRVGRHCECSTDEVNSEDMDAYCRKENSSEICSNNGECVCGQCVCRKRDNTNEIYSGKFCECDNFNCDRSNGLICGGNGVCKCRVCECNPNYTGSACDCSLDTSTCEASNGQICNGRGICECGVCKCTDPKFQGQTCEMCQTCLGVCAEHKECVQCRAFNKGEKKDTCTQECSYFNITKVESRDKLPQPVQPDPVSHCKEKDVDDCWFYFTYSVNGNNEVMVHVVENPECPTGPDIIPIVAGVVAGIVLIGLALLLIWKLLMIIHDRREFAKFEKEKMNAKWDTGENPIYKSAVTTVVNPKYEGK
Chain of Integrin beta-1 (Homo sapiens) + Integrin alpha-4 (Homo sapiens) (P13612 whole entry, looked up): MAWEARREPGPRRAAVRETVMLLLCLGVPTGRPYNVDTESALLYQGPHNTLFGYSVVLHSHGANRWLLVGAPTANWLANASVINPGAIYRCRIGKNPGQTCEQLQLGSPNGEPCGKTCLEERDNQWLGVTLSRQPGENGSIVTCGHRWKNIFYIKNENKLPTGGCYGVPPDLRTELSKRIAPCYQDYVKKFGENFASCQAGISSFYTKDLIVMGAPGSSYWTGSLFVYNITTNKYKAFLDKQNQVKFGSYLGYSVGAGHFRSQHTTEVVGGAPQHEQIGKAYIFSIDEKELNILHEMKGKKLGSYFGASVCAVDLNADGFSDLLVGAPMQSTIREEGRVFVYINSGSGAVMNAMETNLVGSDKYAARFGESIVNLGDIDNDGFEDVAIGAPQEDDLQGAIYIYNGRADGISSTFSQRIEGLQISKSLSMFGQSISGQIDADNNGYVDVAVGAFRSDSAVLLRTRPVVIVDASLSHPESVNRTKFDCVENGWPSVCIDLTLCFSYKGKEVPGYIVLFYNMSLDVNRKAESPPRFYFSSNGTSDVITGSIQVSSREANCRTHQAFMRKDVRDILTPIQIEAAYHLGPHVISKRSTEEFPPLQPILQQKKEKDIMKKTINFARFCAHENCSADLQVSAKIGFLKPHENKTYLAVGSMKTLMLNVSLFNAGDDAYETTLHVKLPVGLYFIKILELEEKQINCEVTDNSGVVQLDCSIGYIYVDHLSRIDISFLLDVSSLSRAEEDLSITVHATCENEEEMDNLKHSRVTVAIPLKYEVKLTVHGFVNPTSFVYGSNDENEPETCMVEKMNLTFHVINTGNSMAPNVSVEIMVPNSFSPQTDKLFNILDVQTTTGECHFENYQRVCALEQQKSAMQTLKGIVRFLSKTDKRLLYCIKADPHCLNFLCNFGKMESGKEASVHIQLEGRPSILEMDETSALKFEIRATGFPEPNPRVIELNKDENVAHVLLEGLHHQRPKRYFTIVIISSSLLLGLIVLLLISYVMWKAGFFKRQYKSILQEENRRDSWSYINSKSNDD

[8] = calorie-restriction mimetic ROS inhibitors, yeast – validation compound set, pilot screen (AID 2706;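 active means superoxide response below 65% of plate, a cut near 3 SD across the whole screen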;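 further: yeast exposed to compound for one week at 30 degrees C before staining; 100% = mean of all compound wells on the same plate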); settings: S. cerevisiae aging, superoxide DHE fluorescence; at 10 µM; stronger effect = lower value
[9] = target: Beta-adrenergic receptor kinase 1 (Homo sapiens) (UniProt P25098); assay: GRK2 binders displacing RNA aptamer, biochemical, validation, human GRK2, bead flow cytometry (AID 488806;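 active means aptamer binding inhibition above 30%, about 3 SD of noise from non-fluorescent compounds; inactive means inhibition at or below 30%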); settings: bead-bound GRK2, FAM-aptamer displacement, at 10 µM, stronger effect = higher value
Chain of Beta-adrenergic receptor kinase 1 (Homo sapiens) (P25098 whole entry, looked up): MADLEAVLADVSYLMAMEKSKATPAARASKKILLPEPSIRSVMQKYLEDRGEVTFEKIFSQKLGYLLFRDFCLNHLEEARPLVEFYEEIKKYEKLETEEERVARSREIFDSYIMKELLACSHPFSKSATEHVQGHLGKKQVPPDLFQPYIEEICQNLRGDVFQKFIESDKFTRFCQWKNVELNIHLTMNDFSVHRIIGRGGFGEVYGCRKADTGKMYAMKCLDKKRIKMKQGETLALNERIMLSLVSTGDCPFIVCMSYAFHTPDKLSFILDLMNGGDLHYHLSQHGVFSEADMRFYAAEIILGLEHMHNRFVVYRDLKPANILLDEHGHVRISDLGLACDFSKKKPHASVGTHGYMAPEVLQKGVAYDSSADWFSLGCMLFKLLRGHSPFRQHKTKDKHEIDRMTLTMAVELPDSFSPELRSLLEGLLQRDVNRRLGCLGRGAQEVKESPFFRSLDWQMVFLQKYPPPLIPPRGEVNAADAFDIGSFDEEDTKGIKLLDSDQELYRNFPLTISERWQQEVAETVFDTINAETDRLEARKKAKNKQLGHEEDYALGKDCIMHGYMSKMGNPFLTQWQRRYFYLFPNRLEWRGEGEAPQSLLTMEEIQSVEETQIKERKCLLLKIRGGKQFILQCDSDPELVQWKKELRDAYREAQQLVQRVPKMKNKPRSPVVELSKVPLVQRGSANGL

[10] = target: Beta-2 adrenergic receptor (Homo sapiens) (UniProt P07550); assay: agonist-induced loss of surface beta2AR – cell-based, FAP fluorogen, flow cytometry, validation set, pilot screen (AID 504459;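 active means percent response above 42, roughly 3 SD of non-fluorescent test compounds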;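 further: agonist-driven loss of surface beta2AR via internalization measured by FAP dye flow cytometry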); settings: Am2.2-beta2AR cells, at 10 µM, stronger effect = higher value
Chain of Beta-2 adrenergic receptor (Homo sapiens) (P07550 whole entry, looked up): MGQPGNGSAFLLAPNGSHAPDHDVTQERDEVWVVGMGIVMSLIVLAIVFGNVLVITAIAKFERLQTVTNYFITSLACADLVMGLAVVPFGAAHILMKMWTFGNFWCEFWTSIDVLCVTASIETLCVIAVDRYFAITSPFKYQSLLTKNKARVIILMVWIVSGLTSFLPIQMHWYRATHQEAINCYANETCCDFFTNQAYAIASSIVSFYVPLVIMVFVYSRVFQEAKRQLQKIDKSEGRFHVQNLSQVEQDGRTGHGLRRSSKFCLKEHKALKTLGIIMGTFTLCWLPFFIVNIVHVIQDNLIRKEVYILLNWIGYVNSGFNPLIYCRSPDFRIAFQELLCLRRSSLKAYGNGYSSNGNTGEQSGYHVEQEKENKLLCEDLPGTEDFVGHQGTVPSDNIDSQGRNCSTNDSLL

[11] = target: AP-2 complex subunit beta (Homo sapiens) (UniProt P63010); assay: beta-arrestin/AP2 interaction blockers – biochemical, validation set, GST-AP2 beads, flow cytometry, pilot screen (AID 504541;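 active means inhibition above 54%, about 3 SD of non-fluorescent compounds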;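 further: AP2 carries R879A mutation and is captured from E. coli lysate; bead-bound FITC arrestin peptide fluorescence measuring arrestin peptide binding to AP2; 0% = DMSO wells and 100% = excess unlabeled arrestin peptide control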); settings: FITC arrestin peptide, at 10 µM, stronger effect = higher value, AP2 beta2 appendage fragment, R879A mutant
Chain of AP-2 complex subunit beta (Homo sapiens) (P63010 whole entry, looked up, the tested form may be a part, one chain of several): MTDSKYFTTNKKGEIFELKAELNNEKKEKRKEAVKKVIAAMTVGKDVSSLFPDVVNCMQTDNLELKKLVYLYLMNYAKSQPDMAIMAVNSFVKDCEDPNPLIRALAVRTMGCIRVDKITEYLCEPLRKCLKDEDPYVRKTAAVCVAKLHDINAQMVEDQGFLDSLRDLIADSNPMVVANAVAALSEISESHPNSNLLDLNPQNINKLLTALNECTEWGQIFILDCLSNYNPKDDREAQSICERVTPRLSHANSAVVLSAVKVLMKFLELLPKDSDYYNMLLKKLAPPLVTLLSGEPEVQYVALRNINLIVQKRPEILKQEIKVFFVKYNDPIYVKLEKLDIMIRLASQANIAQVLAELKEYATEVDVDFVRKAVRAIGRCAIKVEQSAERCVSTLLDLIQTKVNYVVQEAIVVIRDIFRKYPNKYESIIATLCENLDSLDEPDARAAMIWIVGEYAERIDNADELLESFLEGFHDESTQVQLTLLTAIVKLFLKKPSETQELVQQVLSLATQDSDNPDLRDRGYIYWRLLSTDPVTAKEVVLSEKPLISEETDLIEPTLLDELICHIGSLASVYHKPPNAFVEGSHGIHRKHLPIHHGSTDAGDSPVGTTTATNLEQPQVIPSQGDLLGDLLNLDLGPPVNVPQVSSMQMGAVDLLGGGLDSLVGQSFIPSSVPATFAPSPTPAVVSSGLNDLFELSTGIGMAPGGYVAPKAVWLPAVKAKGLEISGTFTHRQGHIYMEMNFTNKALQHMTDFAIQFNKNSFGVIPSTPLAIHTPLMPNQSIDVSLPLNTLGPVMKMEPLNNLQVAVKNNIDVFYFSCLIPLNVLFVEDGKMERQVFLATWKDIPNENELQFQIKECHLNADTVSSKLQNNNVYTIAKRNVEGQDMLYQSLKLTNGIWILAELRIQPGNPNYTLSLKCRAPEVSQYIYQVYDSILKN

[12] = cytosolic pH regulators acting via V-ATPase – S. cerevisiae, pHLuorin, HTS validation (AID 504600; in the data active means response above about 15%;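 further: plate controls were DMSO for no effect and reference compound for full effect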); settings: V-ATPase proton transport, at 10 µM, stronger effect = higher value
[13] = test system: anti-desmoglein-3 scFv antibody binding to human DSG3; assay: blockers of pathogenic pemphigus antibody–desmoglein-3 binding – biochemical, validation compound set, bead-based, flow cytometry, pilot screen (AID 588368;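 active means binding below the plate cutoff, the plate median minus 3 SD, with a reading above zero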;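 further: signal is the median channel fluorescence of bead-bound GFP antibody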); settings: Protein G beads, DSG3-Fc, scFv-GFP binding, at 10 µM, stronger effect = lower value
[14] = Nile Red efflux blockade in pump-expressing yeast – validation compound set, multiplex, phenotypic, pilot screen (AID 588506);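 further: Nile Red retained in cells so higher fluorescence means more efflux inhibition; 0 = negative control wells and 1 = enniatin B 25 µM full block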; settings: S. cerevisiae pump-expressing triplex, Nile Red efflux flow cytometry; at 10 µM; stronger effect = higher value; the pumps come from Candida albicans
[15] = target: ATP-binding cassette sub-family B member 6 (Homo sapiens) (UniProt Q9NP58); assay: blockers of ABCB6-driven porphyrin uptake – K562-ABCB6 cells, flow cytometry, validation set, pilot screen (AID 588550;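 active means inhibition above the screen-wide mean plus 3 SD, about 51%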;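 further: 0% = DMSO wells and 100% = benzethonium chloride 70 µM positive control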); settings: K562-ABCB6 porphyrin accumulation, 1 h, at 10 µM, stronger effect = higher value
Chain of ATP-binding cassette sub-family B member 6 (Homo sapiens) (Q9NP58 whole entry, looked up): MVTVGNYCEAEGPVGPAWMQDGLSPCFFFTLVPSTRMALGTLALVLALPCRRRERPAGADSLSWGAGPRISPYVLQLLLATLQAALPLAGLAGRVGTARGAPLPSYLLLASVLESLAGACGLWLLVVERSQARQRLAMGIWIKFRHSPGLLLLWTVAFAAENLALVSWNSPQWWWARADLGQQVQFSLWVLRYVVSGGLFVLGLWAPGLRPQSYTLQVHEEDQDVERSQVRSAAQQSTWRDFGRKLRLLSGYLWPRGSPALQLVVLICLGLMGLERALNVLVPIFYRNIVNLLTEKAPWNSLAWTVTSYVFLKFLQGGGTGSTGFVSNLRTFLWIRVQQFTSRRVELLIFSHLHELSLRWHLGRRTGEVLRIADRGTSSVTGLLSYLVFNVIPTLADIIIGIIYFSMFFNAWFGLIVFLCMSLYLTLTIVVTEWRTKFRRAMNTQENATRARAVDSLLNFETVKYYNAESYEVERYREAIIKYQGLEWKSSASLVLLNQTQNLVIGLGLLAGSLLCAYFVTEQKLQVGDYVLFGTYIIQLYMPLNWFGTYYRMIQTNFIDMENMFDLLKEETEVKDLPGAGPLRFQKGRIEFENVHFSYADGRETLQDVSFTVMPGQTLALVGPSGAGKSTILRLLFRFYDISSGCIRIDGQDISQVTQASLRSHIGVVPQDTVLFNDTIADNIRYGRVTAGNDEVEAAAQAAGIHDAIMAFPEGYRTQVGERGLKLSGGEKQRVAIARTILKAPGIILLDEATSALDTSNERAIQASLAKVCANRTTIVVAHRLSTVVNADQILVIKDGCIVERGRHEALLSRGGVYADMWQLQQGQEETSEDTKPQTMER

[16] = AML differentiation inducers, ER-HoxA9 marrow cells – cell-based, GFP/MAC1 double positive, flow cytometry, validation set, primary screen (AID 588685;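 active means differentiation response of at least 50%, scaled between solvent and reference control, from cells with both markers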;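 further: compound exposure lasts four days before antibody staining and flow analysis; 0% = DMSO wells and 100% = 5 µM fulvestrant positive control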); settings: stronger effect = higher value, normalized: vehicle 0, fulvestrant 100

CC(=O)Nc1ccc2[nH]c(C)c(CC=C(Cl)Cl)c(=O)c2c1
inactive: percent of DMSO control GFP [1] 105% | GFP response vs DMSO [2] 113% | percent response of DMSO control [3] 93.9% | GFP response vs DMSO [4] 87.3% | GFP response, % of DMSO [5] 94.8% | vesicle binding response [6] 146% | inhibition [7] 12.6% | superoxide response (% of plate) [8] 110% | aptamer binding inhibition [9] 4% | response [10] 5.01% | inhibition [11] -17.8% | response [12] 0.46% | binding (% of control) [13] 97.9% | efflux inhibition (fraction of control) [14] 0.14 | inhibition [15] 11% | differentiation response [16] -5.68%
61.1%: double positive events [6]

CN1CCc2c(n(CC(O)CN(CCO)CCO)c3ccccc23)C1=O (stereo not drawn)
active: GFP response vs DMSO [2] 143%
52.3%: double positive events [6]
inactive: percent of DMSO control GFP [1] 92.6% | percent response of DMSO control [3] 97.9% | GFP response vs DMSO [4] 82% | GFP response, % of DMSO [5] 99.6% | vesicle binding response [6] 195% | inhibition [7] -9.06% | superoxide response (% of plate) [8] 100% | aptamer binding inhibition [9] 0% | response [10] -17.4% | inhibition [11] 13.6% | response [12] -1.82% | binding (% of control) [13] 104% | efflux inhibition (fraction of control) [14] 0.09 | inhibition [15] 8% | differentiation response [16] -9.83%

C=CCNc1nc2c(c(=O)n(C)c(=O)n2C)n1CC(=C)C
63.3%: double positive events [6]
inactive: percent of DMSO control GFP [1] 101% | GFP response vs DMSO [2] 101% | percent response of DMSO control [3] 101% | GFP response vs DMSO [4] 91.6% | GFP response, % of DMSO [5] 103% | vesicle binding response [6] 176% | inhibition [7] -16.1% | superoxide response (% of plate) [8] 103% | aptamer binding inhibition [9] 3% | response [10] -5.19% | inhibition [11] 8.24% | response [12] -4.28% | binding (% of control) [13] 104% | efflux inhibition (fraction of control) [14] -0.38 | inhibition [15] 3% | differentiation response [16] -1.88%

CCN(CC)CCNC(=O)c1ccc(N)cc1
inactive: percent of DMSO control GFP [1] 99.6% | GFP response vs DMSO [2] 106% | percent response of DMSO control [3] 91.9% | GFP response vs DMSO [4] 89.4% | GFP response, % of DMSO [5] 94.6% | vesicle binding response [6] 1180% | inhibition [7] -6.68% | superoxide response (% of plate) [8] 94.8% | aptamer binding inhibition [9] -2% | response [10] -4.02% | inhibition [11] -0.67% | response [12] 0.99% | binding (% of control) [13] 94.2% | efflux inhibition (fraction of control) [14] -0.14 | inhibition [15] 21% | differentiation response [16] 6.11%
63.2%: double positive events [6]

CCc1ccc(CN(C)Cc2nc(Cc3ccccc3)no2)nc1
inactive: percent of DMSO control GFP [1] 105% | GFP response vs DMSO [2] 99.6% | percent response of DMSO control [3] 103% | GFP response vs DMSO [4] 112% | GFP response, % of DMSO [5] 112% | vesicle binding response [6] 160% | inhibition [7] 0.59% | superoxide response (% of plate) [8] 101% | aptamer binding inhibition [9] 4% | response [10] -25% | inhibition [11] 1.57% | response [12] -11.6% | binding (% of control) [13] 97.3% | efflux inhibition (fraction of control) [14] -0.04 | inhibition [15] -5% | differentiation response [16] 14.7%
59.8%: double positive events [6]

CC1=NS(=O)(=O)c2cc(Cl)ccc2N1
inactive: percent of DMSO control GFP [1] 98.8% | GFP response vs DMSO [2] 105% | percent response of DMSO control [3] 93.1% | GFP response vs DMSO [4] 84.1% | GFP response, % of DMSO [5] 97% | vesicle binding response [6] 964% | inhibition [7] -3.57% | superoxide response (% of plate) [8] 104% | aptamer binding inhibition [9] 3% | response [10] -5.04% | inhibition [11] 14.6% | response [12] -1.96% | binding (% of control) [13] 101% | efflux inhibition (fraction of control) [14] -0.1 | inhibition [15] 4% | differentiation response [16] 34.5%
63.9%: double positive events [6]

COc1ccc(N2C(=O)C3C(C2=O)C(C(=O)c2ccccc2)N2CCCC32)cc1 (stereo not drawn)
61.2%: double positive events [6]
inactive: percent of DMSO control GFP [1] 98.6% | GFP response vs DMSO [2] 107% | percent response of DMSO control [3] 84.4% | GFP response vs DMSO [4] 122% | GFP response, % of DMSO [5] 95.7% | vesicle binding response [6] 241% | inhibition [7] -20.9% | superoxide response (% of plate) [8] 102% | aptamer binding inhibition [9] 5% | response [10] 37.4% | inhibition [11] 4.51% | response [12] -0.56% | binding (% of control) [13] 100% | efflux inhibition (fraction of control) [14] -0.24 | inhibition [15] -7% | differentiation response [16] 12%

O=C(CCc1ccccc1)Nc1ccccc1C(F)(F)F
inactive: percent of DMSO control GFP [1] 103% | GFP response vs DMSO [2] 105% | percent response of DMSO control [3] 107% | GFP response vs DMSO [4] 94.7% | GFP response, % of DMSO [5] 103% | vesicle binding response [6] 240% | inhibition [7] 2.66% | superoxide response (% of plate) [8] 96.3% | aptamer binding inhibition [9] 1% | response [10] -5.39% | inhibition [11] -5.17% | response [12] 2.37% | binding (% of control) [13] 100% | efflux inhibition (fraction of control) [14] 0.18 | inhibition [15] -2% | differentiation response [16] 0.24%
64.1%: double positive events [6]

COc1cc(C2Nc3ccccc3NC3=C2C(=O)CC(c2ccc(OC)c(OC)c2)C3)ccc1O (stereo not drawn)
inactive: percent of DMSO control GFP [1] 107% | GFP response vs DMSO [2] 95.2% | percent response of DMSO control [3] 117% | GFP response vs DMSO [4] 64.1% | GFP response, % of DMSO [5] 92.2% | vesicle binding response [6] 104% | inhibition [7] -3.16% | superoxide response (% of plate) [8] 107% | aptamer binding inhibition [9] 3% | response [10] 0.79% | inhibition [11] -8.83% | response [12] 1.04% | binding (% of control) [13] 98.4% | efflux inhibition (fraction of control) [14] -0.35 | inhibition [15] 11% | differentiation response [16] -18.4%
53.7%: double positive events [6]
